Values joined by “and” are separate entries in the source; they are usually repeats but may differ in a detail not shown here. Identical values can stand only once. Some structures have more than one record in an assay (separate samples or runs), and their calls can disagree. Active and inactive are the calls of the source. How the source made its calls: active means hit-call score of the fitted dose curve at least 0.9, where 1 is the maximum; inactive means score below 0.9.
Assays:
Conditions in all cases: mRNA level, 48 h; actives raise or lower the signal
[1] = read-out: Cytochrome P450 3A4 (Homo sapiens) (UniProt P08684); experiment: LTEA_HepaRG_CYP3A4: Life Technologies and Expression Analysis (LTEA) Assay for CYP3A4 using HepaRG (AID 2283487)
How it was run: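 Differentiated HepaRG cells in serum-free induction medium exposed in duplicate for 48 h to 8 half-log concentrations up to 100 uM in 0.5% DMSO. CYP3A4 mRNA measured by qRT-PCR normalized to ACTB, GAPDH and POLR2A; bidirectional fit versus DMSO.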

[2] = read-out: Pro-epidermal growth factor (Homo sapiens) (UniProt P01133); experiment: LTEA_HepaRG_EGF: Life Technologies and Expression Analysis (LTEA) Assay for Epidermal growth factor (EGF) using HepaRG (AID 2283489)
How it was run: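 HepaRG, 48 h dosing, 100 uM top, half-log x8, 0.5% DMSO. Readout: TaqMan qRT-PCR (Fluidigm array), housekeeping-normalized. Gain or loss of signal fit vs DMSO.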

[3] = read-out: Ezrin (EZR), EZR (gene 7430); experiment: LTEA_HepaRG_EZR: Life Technologies and Expression Analysis (LTEA) Assay for Ezrin (EZR) using HepaRG (AID 2283491)
How it was run: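 Differentiated human HepaRG cells, 48 h after plating, were exposed in serum-free induction medium for 48 hours to eight half-log concentrations up to 100 uM in 0.5% DMSO. EZR mRNA was measured by TaqMan qRT-PCR, normalized to ACTB, GAPDH and POLR2A, and fitted bidirectionally against DMSO.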

[4] = read-out: Cytochrome P450 3A7 (Homo sapiens) (UniProt P24462); experiment: LTEA_HepaRG_CYP3A7: Life Technologies and Expression Analysis (LTEA) Assay for CYP3A7 using HepaRG (AID 2283492)
How it was run: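 Human HepaRG liver cells, 48 h post-plating, switched to serum-free induction medium and exposed in duplicate for 48 h. Dosing: 100 uM top, half-log dilutions, 8 points, 0.5% DMSO vehicle. Read-out: CYP3A7 mRNA, gain or loss fitted against DMSO baseline.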

CYP3A5 (gene 1577) = experiment: LTEA_HepaRG_CYP3A5: Life Technologies and Expression Analysis (LTEA) Assay for CYP3A5 using HepaRG (AID 2283493)
How it was run: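 qRT-PCR read-out: CYP3A5 transcript in HepaRG lysates, housekeeping-normalized (ACTB/GAPDH/POLR2A), fitted bidirectionally against 0.5% DMSO baseline. Exposure 48 h, eight half-log concentrations up to 100 uM, duplicates.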

[5] = read-out: Fatty Acid-Binding Protein 1 (FABP1), FABP1 (gene 2168); experiment: LTEA_HepaRG_FABP1: Life Technologies and Expression Analysis (LTEA) Assay for Fatty Acid-Binding Protein 1 (FABP1) using HepaRG (AID 2283494)
How it was run: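 qRT-PCR readout of FABP1 transcript (normalized to three housekeeping genes) after 48 h chemical exposure of HepaRG cells; eight concentrations, half-log steps, max 100 uM, 0.5% DMSO vehicle; gain or loss fitted relative to DMSO baseline.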

[6] = read-out: Cytochrome P450 4A22 (Homo sapiens) (UniProt Q5TCH4); experiment: LTEA_HepaRG_CYP4A22: Life Technologies and Expression Analysis (LTEA) Assay for Cytochrome P450 4A22 (CYP4A22) using HepaRG (AID 2283495)
How it was run: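 Readout is CYP4A22 transcript induction or loss, quantified by qRT-PCR and normalized to ACTB, GAPDH and POLR2A. Human HepaRG cells receive test chemicals for 48 h at eight half-log concentrations from 100 uM in 0.5% DMSO.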

[7] = read-out: Cytochrome P450 7A1 (Homo sapiens) (UniProt P22680); experiment: LTEA_HepaRG_CYP7A1: Life Technologies and Expression Analysis (LTEA) Assay for Cytochrome P450 7A1 (CYP7A1) using HepaRG (AID 2283496)
How it was run: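 Using 0.5% DMSO as vehicle and baseline, chemicals were tested in duplicate over an 8-point range from 100 uM on HepaRG cells for 48 h; qRT-PCR signals were normalised to ACTB, GAPDH and POLR2A.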

[8] = read-out: Early growth response protein 1 (EGR1) transcription factor, EGR1 (gene 1958); experiment: LTEA_HepaRG_EGR1: Life Technologies and Expression Analysis (LTEA) Assay for Early growth response protein 1 (EGR1) transcription factor using HepaRG (AID 2283490)
How it was run: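 HepaRG, 48 h exposure, 8-pt half-log series from 100 uM, 0.5% DMSO vehicle; EGR1 transcript by TaqMan qRT-PCR (Fluidigm array), housekeeping-normalized; bidirectional fit relative to DMSO baseline.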

[9] = read-out: DNA damage-inducible transcript 3 (DDIT3), DDIT3 (gene 1649); experiment: LTEA_HepaRG_DDIT3: Life Technologies and Expression Analysis (LTEA) Assay for DNA damage-inducible transcript 3 (DDIT3) using HepaRG (AID 2283488)
How it was run: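 qRT-PCR readout (Fluidigm TaqMan), housekeeping-normalized to ACTB, GAPDH, POLR2A. HepaRG cells, 48 h exposure, 8-point half-log series from 100 uM in 0.5% DMSO, duplicates. Gain or loss of signal fitted against DMSO baseline.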

Measured: AC50

Sequence of Cytochrome P450 3A4 (Homo sapiens) (P08684 whole entry, looked up): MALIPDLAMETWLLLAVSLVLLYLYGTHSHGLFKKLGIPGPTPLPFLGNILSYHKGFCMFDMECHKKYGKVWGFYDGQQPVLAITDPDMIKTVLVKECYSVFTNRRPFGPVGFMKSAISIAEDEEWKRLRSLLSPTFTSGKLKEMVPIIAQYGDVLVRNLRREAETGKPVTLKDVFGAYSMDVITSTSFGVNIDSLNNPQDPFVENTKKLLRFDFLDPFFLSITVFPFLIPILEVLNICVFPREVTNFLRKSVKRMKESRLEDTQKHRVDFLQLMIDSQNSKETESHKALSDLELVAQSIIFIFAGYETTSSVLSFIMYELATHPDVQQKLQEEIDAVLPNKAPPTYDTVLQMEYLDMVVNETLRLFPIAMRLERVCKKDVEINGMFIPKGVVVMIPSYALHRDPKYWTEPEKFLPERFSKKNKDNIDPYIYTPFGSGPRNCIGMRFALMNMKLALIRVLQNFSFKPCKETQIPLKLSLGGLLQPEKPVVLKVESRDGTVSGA
Sequence of Cytochrome P450 3A7 (Homo sapiens) (P24462 whole entry, looked up): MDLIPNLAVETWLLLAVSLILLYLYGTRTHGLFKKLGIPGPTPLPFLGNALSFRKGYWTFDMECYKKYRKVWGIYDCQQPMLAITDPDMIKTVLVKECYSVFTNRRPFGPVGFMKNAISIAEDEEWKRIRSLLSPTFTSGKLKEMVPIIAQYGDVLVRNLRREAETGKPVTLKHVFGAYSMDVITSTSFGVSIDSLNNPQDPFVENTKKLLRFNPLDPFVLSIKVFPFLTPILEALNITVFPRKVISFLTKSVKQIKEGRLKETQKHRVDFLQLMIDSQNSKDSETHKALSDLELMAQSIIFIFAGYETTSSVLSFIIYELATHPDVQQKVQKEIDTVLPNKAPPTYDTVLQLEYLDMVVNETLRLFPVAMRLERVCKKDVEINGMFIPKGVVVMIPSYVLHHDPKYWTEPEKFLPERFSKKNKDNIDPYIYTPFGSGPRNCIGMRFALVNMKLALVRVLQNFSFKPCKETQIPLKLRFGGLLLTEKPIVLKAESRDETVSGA

COC(=O)CSc1cc(N=c2sc(=O)n3n2CCCC3)c(F)cc1Cl
active: [1] 13.5 µM | [4] 16 µM
not listed: [8] | [9]
inactive: all other assays above

COC(=O)c1ccc(I)cc1S(=O)(=O)NC(=O)Nc1nc(C)nc(OC)n1
active: [1] 29.3 µM
not listed: [7] | [9]
inactive: all other assays above

COc1c(Cl)ccc(Cl)c1C(=O)O
not listed: [2] | [6] | [7]
inactive: all other assays above

CCNc1nc(N)nc(Cl)n1
active: [1] 3.18 µM | [4] 9.92 µM
not listed: [8] | [9]
inactive: all other assays above

c1ccc(Nc2ccccc2)cc1
not listed: [9]
inactive: all other assays above

C#CCOC(=O)[C@@H](C)Oc1ccc(Oc2ncc(Cl)cc2F)cc1
active: [4] 50 µM | [5] 64.4 µM | [6] 13.2 µM
not listed: [9]
inactive: all other assays above

CCSC(=O)N(CC(C)C)CC(C)C
inactive: all assays above

O=C(O)C1(C(=O)Nc2ccc(Cl)cc2Cl)CC1
inactive: [3] | CYP3A5 (gene 1577)
active: [1] 75.4 µM | [2] 31.6 µM | [8] 50 µM | [4] 91 µM | [5] 77.5 µM | [6] 80.7 µM | [7] 77.8 µM

CC(C)CCCCCCc1ccc(O)cc1
active: [1] 50 µM
not listed: [8] | [9]
inactive: all other assays above

Oc1ccc(C(c2ccc(O)cc2)C(Cl)(Cl)Cl)cc1
active: [1] 78.7 µM | [3] 80.9 µM | [4] 79.8 µM | CYP3A5 (gene 1577) 70.7 µM | [5] 94.3 µM
inactive: [2] | [6] | [7]

COC(=O)c1ccccc1C(=O)O
not listed: [8]
inactive: all other assays above

N#CSCSc1nc2ccccc2s1
active: [4] 64.3 µM | [5] 88.5 µM | [6] 90.5 µM
not listed: [8] | [9]
inactive: all other assays above

S=C(S)NCCNC(=S)S.[Mn+2].[S-]C([S-])=NCCN=C([S-])[S-].[Zn+2]
active: [1] 827 nM and 1.11 µM and 1.02 µM | [9] 3.87 µM and 1.87 µM and 1.64 µM | [2] 2.3 µM and 673 nM | [4] 947 nM and 1.22 µM and 1.41 µM | CYP3A5 (gene 1577) 1.94 µM and 1.32 µM and 700 nM | [5] 1.18 µM and 1.26 µM and 1.71 µM | [6] 1.38 µM and 1.35 µM | [7] 1.57 µM and 1.44 µM and 1.47 µM
inactive: [2] | [3]

CCCCOC(=O)[C@@H](C)Oc1ccc(Oc2ccc(C(F)(F)F)cn2)cc1
active: [7] 34.2 µM
not listed: [8]
inactive: all other assays above

CC(C)(c1ccc(O)cc1)c1ccc(O)cc1
inactive: [1] | [2] | [3] | [4] | CYP3A5 (gene 1577) | [5] | [6] | [7]
active: [5] 50 µM

S=C([S-])NCCNC(=S)[S-].[Mn+2]
inactive: [3]
active: [1] 3.36 µM | [2] 5.3 µM | [4] 3.49 µM | CYP3A5 (gene 1577) 3.47 µM | [5] 3.58 µM | [6] 3.6 µM | [7] 4.73 µM

CCOC(=O)COc1cc(-n2ncc(C(F)(F)F)c(C)c2=O)c(F)cc1Cl
active: [1] 50 µM | [4] 28.9 µM
inactive: all other assays above

CCCCOC(=O)C(C)Oc1ccc(Oc2ccc(C(F)(F)F)cn2)cc1 (centres undefined)
not listed: [9]
inactive: all other assays above

O=C(O)c1ccccc1
not listed: [8]
inactive: all other assays above

CCC(C)OC(=O)N1CCCCC1CCO (centres undefined)
active: [1] 50 µM
not listed: [8] | [9]
inactive: all other assays above

CCOC(=O)NCCOc1ccc(Oc2ccccc2)cc1
inactive: [2] | [3] | [4]
active: [1] 87.8 µM | CYP3A5 (gene 1577) 84.8 µM | [5] 79.1 µM | [6] 83.2 µM | [7] 83.9 µM

CCN(Cc1c(F)cccc1Cl)c1c([N+](=O)[O-])cc(C(F)(F)F)cc1[N+](=O)[O-]
active: [1] 8.01 µM | [2] 14 µM | [5] 38.7 µM | [7] 50 µM
not listed: [9]
inactive: all other assays above

CCOC(=O)C(C)Oc1ccc(Oc2cnc3cc(Cl)ccc3n2)cc1 (centres undefined)
active: [4] 0.571 µM | CYP3A5 (gene 1577) 0.628 µM | [5] 0.388 µM | [6] 43 µM | [7] 9.27 µM
inactive: [1] | [2] | [8] | [3]

CCCOC(=O)NCCCN(C)C
not listed: [8]
inactive: all other assays above

CC(C)(C)[C@@H](O)[C@@H](Cc1ccc(Cl)cc1)n1cncn1
active: [1] 7.74 µM | [4] 5.85 µM | [5] 50 µM | [6] 27.8 µM
not listed: [8]
inactive: all other assays above

CN(C)C(=O)Nc1ccc(Cl)c(Cl)c1
active: [5] 50 µM | [7] 6.86 µM
not listed: [9]
inactive: all other assays above

CCCCC(CC)COC(=O)c1ccccc1C(=O)O (centres undefined)
active: [7] 50.8 µM
not listed: [1] | [4] | [8]
inactive: all other assays above

O=C(c1ccccc1)C1CCCCC1
not listed: [8] | [9]
inactive: all other assays above

C[C@]12CC[C@@H]3c4ccc(O)cc4C[C@@H](CCCCCCCCCS(=O)CCCC(F)(F)C(F)(F)F)[C@H]3[C@@H]1CC[C@@H]2O (some centres undefined)
inactive: [3] | [6]
active: [1] 31.1 µM | [2] 0.0848 µM | [4] 24.9 µM | CYP3A5 (gene 1577) 15.7 µM | [5] 25.8 µM | [7] 15 µM

CCCCOCCOCCOCc1cc2c(cc1CCC)OCO2
inactive: [2] | [3] | CYP3A5 (gene 1577) | [5] | [6] | [7]

COCCO
inactive: [1] | [3] | [4] | CYP3A5 (gene 1577) | [5]

C[C@]12C[C@H](O)[C@H]3[C@@H](CCC4=CC(=O)CC[C@@]43C)[C@@H]1CC[C@@H]2C(=O)CO
active: [4] 50 µM
not listed: [1] | [9]
inactive: all other assays above

CCCN(CCC)C(=O)SCC
not listed: [8] | [9]
inactive: all other assays above

C=CCOC(Cn1ccnc1)c1ccc(Cl)cc1Cl (centres undefined)
inactive: [3]
active: [2] 85 µM | CYP3A5 (gene 1577) 79.6 µM | [5] 28.6 µM | [6] 18.6 µM | [7] 35.3 µM

CCCOC(=O)c1ccc(C(=O)OCCC)nc1
not listed: [8] | [9]
inactive: all other assays above

CC(=O)[C@H]1CC[C@H]2[C@@H]3CCC4=CC(=O)CC[C@]4(C)[C@H]3CC[C@]12C
inactive: [3]
active: [1] 36 µM | [2] 82 µM | [4] 30.1 µM | CYP3A5 (gene 1577) 84.6 µM | [5] 35.8 µM | [6] 31.1 µM | [7] 26.8 µM

CCCCCCC(C)OC(=O)COc1nc(F)c(Cl)c(N)c1Cl (centres undefined)
not listed: [1] | [8] | [9]
inactive: all other assays above

CCOC(=O)c1ccc(O)cc1
not listed: [1] | [8] | [9]
inactive: all other assays above

CSC(=O)c1cccc2nnsc12
not listed: [8] | [9]
inactive: all other assays above

O=C(Nc1ccc([N+](=O)[O-])cc1Cl)c1cc(Cl)ccc1O
active: [2] 12.1 µM | CYP3A5 (gene 1577) 7.24 µM | [5] 2.25 µM | [6] 14.2 µM | [7] 13.6 µM
inactive: [3]

CCCCCOC(=O)COc1cc(N2C(=O)C3=C(CCCC3)C2=O)c(F)cc1Cl
active: [1] 28 µM
not listed: [8] | [9]
inactive: all other assays above

— PubChem BioAssay (EPA / NIEHS)
